Sampled rows, rich in hits. Any-hit rate of the full collection: about 7.1%.
MCF10A rereplic – DNA re-replication induction in MCF 10a cells. AID 624296. MCF 10A DNA re-replication, Hoechst nuclear intensity, 48 h. actives 2.9% (n = 350,000). Potency, µM (doses to about 46.1 µM), for inactives: top-dose activity, positive = re-replication, hits mostly activators; further: potency means the concentration at half of the fitted maximal effect; % of control where 0% means no effect; nearly all actives have a fitted effect of over 50% in size
IL-1B inflam inh – inhibitors of inflammasome signaling (IL-1 beta secretion); THP-1 LPS/ATP IL-1B secretion, AlphaLISA, 16 h; stronger effect = lower value; actives 4.7% (n = 360,000); activity change, % at 57.5 µM; AID 743279; in the data active means activity change below about -50%; inconclusive means mostly about -30% to -49%; further: on the % scale 0 is the no-effect control and ±100 the full control effect
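THP-1 cells pretreated 1 hr with compounds (up to 57.5 uM final), then stimulated with LPS (250 ng/mL final) plus ATP (1.25 mM final); secreted IL-1B measured by AlphaLISA after 16 hr, decreased signal indicating inhibition.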
ATXN2 expr inh – ATXN2 expression inhibition | HEK-293 ATXN2-luciferase reporter, luminescence, 24 h | Potency, µM (top dose mostly 57 µM), for inactives: top-dose activity change, negative = inhibition, most hits filed as inhibitors | actives 0.72% (n = 360,000); further: potency means the concentration at half of the fitted maximal effect; on the % scale 0 is the no-effect control and ±100 the full control effect; nearly all actives have a fitted effect of over 55% in size
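qHTS (up to 57 uM final) was run with 24 h compound exposure of reporter cells at 37 °C. Each well was multiplexed: SteadyGlo luminescence measured ATXN2-luciferase expression after a fluorogenic Gly-Phe-AFC viability readout (25 uM final).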
ATXN viability – cell viability loss in ATXN counter-screen; S2 cells (HEK-293 line with an ATXN2-luciferase reporter) viability, CellTiter-Fluor protease fluorescence, 24 h; actives 0.49% (n = 400,000); Potency, µM (titrated, usually from 56.7 µM), actives largely listed as cytotoxic; further: potency means the concentration at half of the fitted maximal effect; nearly all actives have a fitted effect of over 40% in size
PINK1 expr mod – changes PINK1 expression. AID 624263. Potency, µM (titrated, usually from 76.6 µM), for inactives: at the top dose activation (PINK1 increase), actives largely listed as activators. actives 0.2% (n = 410,000). PINK1 immunofluorescence, high-content cytometry, 24 h; active means well fitted activation curve with a large enough effect; inconclusive means small, poorly fitted or top-dose-only effect; cell line not stated here; further: potency means the concentration at half of the fitted maximal effect; % of control where 0% means no effect; nearly all actives have a fitted effect of over 65% in size
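Decision-based qHTS: stable cells, 24 h exposure to five compound concentrations, CCCP as control. Fixed cells stained for PINK1 plus nuclear, mitochondrial and cell markers, cytometer read.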
SW480 rereplic – inducers of DNA re-replication in SW480 colon cancer cells; actives 1.8% (n = 340,000); SW480 DNA re-replication, Hoechst DNA content imaging, 48 h; Potency, µM (titrated, usually from 46.1 µM), without a hit: top-dose re-replication activation, usual class: activators; further: potency means the concentration at half of the fitted maximal effect; % of control where 0% means no effect; nearly all actives have a fitted effect of over 55% in size
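First, 250 cells per well were seeded. Next, compound or vehicle (23 nL) was pinned in, plates sat 48 hr at 37 C. Finally Hoechst was added for 40 min before fluorescence scanning.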
Numbers without * were called inactive; i = inactive; u = inconclusive; x = no result shown; ! = not active in a repeat; [ ] = remark or other dose. Unless noted, the call rests on the fitted dose curve; in most records, active means well fitted curve in the direction sought with a large enough effect; inconclusive means small, poorly fitted or top-dose-only effect, or another doubt; inactive means no such curve, though single readings can be large; an effect the other way counts as inactive or inconclusive.

SMILES | MCF10A rereplic | IL-1B inflam inh | ATXN2 expr inh | ATXN viability | PINK1 expr mod | SW480 rereplic
COC(=O)N1C(=O)[C@@](c2ccccc2)(C2CCCCC2)N1C(=O)OC | 15µM* | -103* | u | 20µM* | 0% | -15%[9.22 µM]
COc1ccc(NC(=O)N(C)C[C@H]2Oc3c(NC(=O)Nc4ccc(C(F)(F)F)cc4)cccc3C(=O)N([C@H](C)CO)C[C@@H]2C)cc1 | u | u | u | u | -2% | -5%
Cc1ccc(NC(=O)CSc2nnc3c(n2)[nH]c2ccccc23)cc1 | -13% | 20 | 1% | i | 0% | -21%
COc1ccc(C[C@H]2CN3C(=NC[C@@H]3Cc3ccc(O)cc3)N2C[C@H](C)NC(=O)c2ccc(C)c(Br)c2)cc1 | 1% | u | u | 22µM* | -1% | 5%
OCCn1c(-c2ccc3c(c2)OCO3)csc1=Nc1ccccc1 | u | -62* | 5% | i | 0% | -1%
CCCCCCSc1cc(-c2nc3ccc(Cl)cn3c2NCCCC)ccc1OC | 2% | 0 | 6% | i | 5% | -17%[9.22 µM]
CC1CCC(C(C)C)C(OC(=O)CSc2nc(N)cc(=O)[nH]2)C1 (centres undefined) | -1% | 25 | -12% | i | 4%[38.3 µM] | 0%
CCN(CC)c1ccc(/C=N/Nc2ccc(C)cc2)c(O)c1 | -4% | -7 | -16% | i | 15% | -7%
Cc1oc(-c2cccc(NC(=O)c3ccccn3)c2)nc1CNC(=O)c1ccc(C(F)(F)F)cc1 | x | x | x | i | 1% | x
S=C(NCc1ccc2[nH]c3c(c2c1)CCCC3)Nc1ccccc1 | 21µM* | -19 | -26% | u | 13% | u
CCOc1ccc(/C=C/c2nc(C#N)c(NCCCN(C)C)o2)cc1 | 6.5µM* | -76* | -19% | i | 8% | 18µM*
c1ccc(CNc2c(-c3cccc(SC4CCCCC4)c3)nc3ccccn23)cc1 | 18µM* | -28 | -1% | u | u | 6.5µM*
O=C(NC(=S)Nc1cccc(Cl)c1N1CCCCC1)c1ccc2c(c1)OCCO2 | 4.6µM* | -6 | -15% | i | 7% | u
COc1cc(/C=N\NC(=O)c2ccc(-c3ccccc3)cc2)cc(OC)c1OC(C)=O | u | -50* | 0% | i | -1% | u
CC(C)C[C@H]1CNC(=S)N1CC1CCCN1C[C@H](Cc1ccc(O)cc1)N1C[C@H](Cc2ccccc2)N(CC2CCCCC2)C1=S (some centres undefined) | u | -54* | -27% | u | 6% | 3%
O=C(CCCn1c(SCC(=O)NCC2CCCO2)nc2ccccc2c1=O)NCc1ccccc1 (centres undefined) | 0% | -27 | 5% | i | 0% | -3%
COc1cc([N+](=O)[O-])cc(/C=N/NC(=O)CSc2ccccn2)c1O | u | 26 | -25% | u | -2% | u
O=C(NCc1ccc2c(c1)OCO2)C1CC(c2ccc(Cl)c(Cl)c2)=NO1 (centres undefined) | 2.6µM* | u | -3% | i | -2% | 0%
COc1ccccc1C(=O)Nc1cccc(N2CCC(NCc3cnn(-c4ccccc4)n3)CC2)c1 | x | x | x | x | 2% | x
CN1/C(=C\C(=O)COC(=O)c2ccco2)C(C)(C)c2ccccc21 | -9%[9.22 µM] | 23 | -36% | i | 1% | -45%
CC1Cc2ccccc2N1C(=O)COc1ccc2c(c1)OCO2 (centres undefined) | 11% | -56* | 58% | i | 1% | -5%
O=C(N/N=C/c1ccccn1)c1cc(-c2ccncc2)nc2ccccc12 | u | -24 | u | u | 7% | -3%
Cn1cnc2c(NCc3ccco3)ncnc21 | 36% | -6 | -2% | i | 0% | -44%
O=C(CCCn1ccc2cc(S(=O)(=O)N3CCCC3)ccc21)NCc1ccc(Cl)cc1 | x | x | x | x | 4% | x
Nc1c(C(=O)NCCN2CCOCC2)c2nc3ccccc3nc2n1CCc1ccccc1F | 4% | -63* | u | x | x | -1%
SMILES | MCF10A rereplic | IL-1B inflam inh | ATXN2 expr inh | ATXN viability | PINK1 expr mod | SW480 rereplic
CCCOc1ccccc1C(=O)Nc1ccc(-c2nc3ccc(C)cc3s2)cc1 | x | x | 94% | i | 2% | x
Cc1ccc(C(=O)Nc2cccnc2Oc2ccc(Cl)cc2)cc1 | 17% | -62* | 0% | i | 6% | -5%
CN(Cc1ccc(F)cc1)S(=O)(=O)c1nnc(NC(=O)c2ccc(F)cc2)s1 | x | x | x | x | 1% | x
O=C(c1cc2cc3ccc(Cl)cc3nc2o1)N1CCN(Cc2ccc3c(c2)OCO3)CC1 | 0% | -4 | 11% | i | 5% | -5%
Cc1ccn2c(NCc3ccccc3)c(-c3cccc(SC4CCCCC4)c3)nc2c1 | 21µM* | -79*! | u | u | 25µM* | -10%
Cc1ccc(S(=O)(=O)Nc2cc3c(cc2N2CCOCC2)n(C)c(=O)c(=O)n3C)cc1 | 2% | -10 | 19% | i | -1% | -12%
Cc1cc(C)c2c(N)c(S(=O)c3ccc(C(C)(C)C)cc3)sc2n1 (centres undefined) | -6% | -67* | -17% | i | 0%[38.3 µM] | 2%
CC(C)C(=O)N1c2ncnn2C2(CCCCC2)[C@@H]2CCCC[C@@H]21 | x | x | -26% | i | -2% | x
O=C(Nc1ccccc1Cl)c1ccc2c(=O)n3c(nc2c1)CCC3 | 6% | -3 | -22% | u | 2% | -5%
CCC1CCCCN1C(=O)c1ccc([N+](=O)[O-])o1 (centres undefined) | 18µM* | -20 | -15% | i | -3% | 93%
Fc1cccc(Cl)c1Cn1c(-c2cccs2)nc2ccccc21 | x | x | x | x | 1% | x
CNC(=O)c1cnn(-c2nc(N)c3ncn([C@@H]4O[C@H](CO)[C@@H](O)[C@H]4O)c3n2)c1 | x | x | -10% | i | x | x
Cc1ccc2nc(N(CCCN(C)C)C(=O)c3ccc(S(=O)(=O)N4CCc5ccccc5C4)cc3)sc2c1 | 5.2µM* | -96* | u | u | -2% | u
O=c1c2cc(NC(=S)NCCCN3CCC(Cc4ccccc4)CC3)ccc2nc2n1CCCCC2 | 2% | -91* | -12%[11.3 µM] | i | -1% | u
CCN1CCN(c2cc(-c3ccccc3)nc3cc(-c4cccc(F)c4)nn23)CC1 | 10µM* | -62* | u | x | -2% | u
COc1ccc(C2(OC)Oc3cc(OC)ccc3C(=O)C2(O)OC)cc1 (centres undefined) | u | -74* | -9% | i | 15% | 17%
CCC(=O)N1CCc2cc(Br)cc(S(=O)(=O)CCC(=O)N3CCN(c4ccccc4OC)CC3)c21 | x | x | 2% | i | 0% | x
CCOc1cc(/C=C2\C(=O)N(Cc3ccc(C)cc3)C(C)=C2C(=O)OC)ccc1O | u | -22 | -6% | i | 8% | u
Cc1ccccc1-c1cc2c(c(OC3CCOC3)c1)OCCN(C(=O)Cn1cccn1)C2 (centres undefined) | x | x | x | i | 0% | x

Assay outcomes as filed in PubChem.
